From PubChem BioAssay (NCI)
About 79,000 compounds went through this panel and 15% of them were active in at least one assay; those are over-represented in the sample as a whole. The source made the active and inactive calls. Rule as the data show it: active = growth inhibition above about 70%; inactive = the rest.

Tests used:
[1] = NCI Yeast Anticancer Drug Screen. Data for the wt1 strain (AID 149);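 also: 0% = growth of vehicle-treated wt1 cultures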; conditions: S. cerevisiae wt1 strain (SPY 50644) growth inhibition, hits give high values
In short: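 The wt1 strain was treated with compounds, and growth was compared with vehicle-treated cultures to give inhibition.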

[2] = NCI Yeast Anticancer Drug Screen. Data for the rad50EPP+ strain (AID 151);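 also: 0% = growth of vehicle-treated control cultures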; conditions: S. cerevisiae rad50 mutant strain, hits give high values
In short: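 Yeast strain carrying rad50 alteration (rad50EPP+) exposed to compounds; growth inhibition measured relative to vehicle-treated controls.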

[3] = NCI Yeast Anticancer Drug Screen. Data for the mgt1 strain (AID 153); conditions: S. cerevisiae mgt1 mutant growth inhibition, hits give high values
In short: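 Yeast mgt1 strain (DNA repair/cell-cycle alteration panel) exposed to compounds; growth inhibition measured relative to vehicle-treated controls.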

[4] = NCI Yeast Anticancer Drug Screen. Data for the rad50 strain (AID 155);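 also: 0% = growth of vehicle-only cultures of the same strain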; conditions: S. cerevisiae rad50 strain growth inhibition, hits give high values
In short: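 Cells are treated with compound, grown, and their growth is then scored against vehicle-only cultures of the same repair-deficient yeast strain.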

[5] = NCI Yeast Anticancer Drug Screen. Data for the mec2-1 strain (AID 157); conditions: S. cerevisiae mec2-1 strain, hits give high values
In short: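 mec2-1 yeast strain, carrying an alteration in DNA damage repair or cell cycle control, was exposed to compounds; growth inhibition was measured relative to vehicle-treated controls.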

[6] = NCI Yeast Anticancer Drug Screen. Data for the sgs1 mgt1 strain (AID 161);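 also: 0% = growth of cultures given vehicle only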; conditions: S. cerevisiae sgs1 mgt1 strain, hits give high values
In short: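 Compounds are added to genetically altered yeast, and growth is compared with cultures given vehicle alone to give percent inhibition.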

[7] = NCI Yeast Anticancer Drug Screen. Data for the CLN2oe strain (AID 163);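 also: 0% = growth of vehicle-only control cultures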; conditions: S. cerevisiae CLN2oe strain, hits give high values
In short: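 Yeast cells carrying a defined cell-cycle control alteration were exposed to test compounds. Growth inhibition was scored against vehicle-treated control cultures.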

[8] = NCI Yeast Anticancer Drug Screen. Data for the cln2 rad14 strain (AID 165);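 also: 0% = growth equal to vehicle treated cultures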; conditions: S. cerevisiae cln2 rad14 strain, hits give high values
In short: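 Yeast carrying cln2 and rad14 alterations (cell cycle control and DNA damage repair) were exposed to compounds. Growth inhibition was measured against vehicle-treated controls.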

[9] = NCI Yeast Anticancer Drug Screen. Data for the bub3 strain (AID 167); conditions: S. cerevisiae bub3 mutant strain, hits give high values
In short: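 Part of a panel of yeast mutants defective in DNA damage repair or cell cycle regulation. Each strain is grown with compound, and inhibition is calculated relative to solvent-treated cultures.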

[10] = NCI Yeast Anticancer Drug Screen. Data for the wt2 strain (AID 169);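 also: 0% = growth of vehicle-treated yeast cultures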; conditions: S. cerevisiae wt2 strain growth inhibition, hits give high values
In short: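 Yeast cells were exposed to test compounds, and growth inhibition was measured relative to vehicle-treated controls.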

[11] = NCI Yeast Anticancer Drug Screen. Data for the mlh1 strain (AID 171);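 also: 0% = growth of vehicle-treated control cultures of the same strain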; conditions: S. cerevisiae mlh1 strain growth inhibition, hits give high values
In short: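 Yeast carrying a defined genetic alteration in DNA damage repair or cell cycle control were exposed to test compounds. Growth inhibition was measured relative to vehicle-treated controls.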

[12] = NCI Yeast Anticancer Drug Screen. Data for the sgs1 strain (AID 173);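 also: 0% = growth of vehicle-only control cultures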; conditions: S. cerevisiae sgs1 mutant, hits give high values
In short: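 Yeast mutant strains carrying defined defects in DNA damage repair or cell cycle control were exposed to test compounds. Growth inhibition was scored against vehicle-treated controls.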

[13] = NCI Yeast Anticancer Drug Screen. Data for the mlh1 rad18 strain (AID 175); conditions: S. cerevisiae mlh1 rad18 strain growth inhibition, hits give high values
In short: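 Growth inhibition of the yeast strain was measured after compound exposure and expressed relative to vehicle-treated controls. The strain carries defined defects in DNA damage repair.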

[14] = NCI Yeast Anticancer Drug Screen. Data for the rad18 strain (AID 177); conditions: S. cerevisiae rad18 mutant growth inhibition, hits give high values
In short: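 Yeast carrying a defined DNA damage repair alteration were exposed to compounds. Growth inhibition was expressed relative to vehicle-treated controls.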

[15] = NCI Yeast Anticancer Drug Screen. Data for the rad52 strain (AID 147);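 also: 0% = growth of vehicle-treated control cultures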; conditions: S. cerevisiae rad52 mutant growth inhibition, hits give high values
In short: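 Yeast strain carrying a DNA damage repair alteration was exposed to test compounds. Growth inhibition was measured relative to vehicle-treated controls.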

[16] = NCI Yeast Anticancer Drug Screen. Data for the rad14 strain (AID 159);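 also: 0% = growth of vehicle-treated control cultures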; conditions: S. cerevisiae rad14 strain growth inhibition, hits give high values
In short: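 Readout: yeast growth inhibition, referenced to vehicle-only cultures. Strain bears a defined alteration in DNA damage repair.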

[17] = at 5.0 µM (retest, dose inferred, filed as 0.5)
[18] = at 50.0 µM (retest, dose inferred, filed as 5.0)

Measured: growth inhibition

O=C(Nc1cc(Cl)ccc1Cl)C(Cl)(Cl)Cl
inactive: [1]; at 1.2 µM 0% | [1]; at 3.7 µM 2% | [1]; at 11.0 µM 4% | [1]; at 33.0 µM 6% | [1]; at 100.0 µM 6% | [2]; at 1.2 µM 2% | [2]; at 3.7 µM 8% | [2]; at 11.0 µM 14% | [2]; at 33.0 µM 22% | [2]; at 100.0 µM 25% | [3]; at 1.2 µM 1% | [3]; at 3.7 µM 3% | [3]; at 11.0 µM 6% | [3]; at 33.0 µM 5% | [3]; at 100.0 µM -22% | [4]; at 1.2 µM 2% | [4]; at 3.7 µM 6% | [4]; [17] 16% | [4]; at 11.0 µM 13% | [4]; at 33.0 µM 26% | [4]; [18] 41% | [4]; at 50.0 µM 53.9% | [4]; at 100.0 µM 26% | [5]; at 1.2 µM 1% | [5]; at 3.7 µM 6% | [5]; [17] -4% | [5]; at 11.0 µM 11% | [5]; at 33.0 µM 19% | [5]; [18] 58% | [5]; at 50.0 µM 61.3% | [5]; at 100.0 µM 25% | [6]; [17] 1% | [6]; [18] 32% | [6]; at 50.0 µM 24.1% | [7]; at 1.2 µM 4% | [7]; at 3.7 µM 5% | [7]; at 11.0 µM 10% | [7]; at 33.0 µM 7% | [7]; at 100.0 µM 9% | [8]; [17] 32% | [8]; [18] -6% | [8]; at 50.0 µM -52.4% | [9]; at 1.2 µM -1% | [9]; at 3.7 µM 3% | [9]; [17] -11% | [9]; at 11.0 µM 8% | [9]; at 33.0 µM 10% | [9]; [18] 31% | [9]; at 50.0 µM 28.1% | [9]; at 100.0 µM 12% | [10]; at 1.2 µM 1% | [10]; at 3.7 µM 2% | [10]; at 11.0 µM 5% | [10]; at 33.0 µM 3% | [10]; at 100.0 µM 6% | [11]; at 1.2 µM 1% | [11]; at 3.7 µM 4% | [11]; at 11.0 µM 5% | [11]; at 33.0 µM 12% | [11]; at 100.0 µM 20% | [12]; at 1.2 µM 1% | [12]; at 3.7 µM 3% | [12]; at 11.0 µM 7% | [12]; at 33.0 µM 10% | [12]; at 100.0 µM 19% | [13]; [17] -1% | [13]; at 50.0 µM 63.6% | [14]; at 1.2 µM 2% | [14]; at 3.7 µM 4% | [14]; at 11.0 µM 16% | [14]; at 33.0 µM 23% | [14]; at 100.0 µM 31%
active: [13]; [18] 70%

CC(Cc1ccccc1)N(C)Cc1nc(C2CCC([N+](=O)[O-])O2)no1 (stereo unspecified)
active: [15]; at 100.0 µM 84% | [4]; [18] 95% | [4]; at 50.0 µM 84.7% | [4]; at 100.0 µM 81% | [5]; [18] 98% | [16]; at 33.0 µM 70% | [16]; at 100.0 µM 93% | [6]; [18] 99% | [6]; at 50.0 µM 85.3% | [7]; at 100.0 µM 93% | [8]; [18] 94% | [8]; at 50.0 µM 88% | [9]; [18] 100% | [9]; at 50.0 µM 90% | [9]; at 100.0 µM 79% | [13]; [18] 97% | [13]; at 50.0 µM 80.2% | [14]; at 33.0 µM 86% | [14]; at 100.0 µM 95%
inactive: [15]; at 1.2 µM 6% | [15]; at 3.7 µM 14% | [15]; at 11.0 µM 22% | [15]; at 33.0 µM 53% | [2]; at 1.2 µM 5% | [2]; at 3.7 µM 14% | [2]; at 11.0 µM 27% | [2]; at 33.0 µM 44% | [2]; at 100.0 µM 42% | [4]; at 1.2 µM 4% | [4]; at 3.7 µM 10% | [4]; [17] 17% | [4]; at 11.0 µM 10% | [4]; at 33.0 µM 46% | [5]; at 1.2 µM 4% | [5]; at 3.7 µM 2% | [5]; [17] 18% | [5]; at 11.0 µM 4% | [5]; at 33.0 µM 17% | [5]; at 50.0 µM 66% | [5]; at 100.0 µM 33% | [16]; at 1.2 µM 5% | [16]; at 3.7 µM 14% | [16]; at 11.0 µM 45% | [6]; [17] 35% | [7]; at 1.2 µM -1% | [7]; at 3.7 µM 1% | [7]; at 11.0 µM 8% | [7]; at 33.0 µM 48% | [8]; [17] 5% | [9]; at 1.2 µM 0% | [9]; at 3.7 µM 9% | [9]; [17] -16% | [9]; at 11.0 µM 20% | [9]; at 33.0 µM 54% | [10]; at 1.2 µM 0% | [10]; at 3.7 µM 3% | [10]; at 11.0 µM 9% | [10]; at 33.0 µM 27% | [10]; at 100.0 µM 34% | [11]; at 1.2 µM -1% | [11]; at 3.7 µM -3% | [11]; at 11.0 µM 2% | [11]; at 33.0 µM 14% | [11]; at 100.0 µM 17% | [12]; at 1.2 µM -26% | [12]; at 3.7 µM 5% | [12]; at 11.0 µM 20% | [12]; at 33.0 µM 50% | [12]; at 100.0 µM 67% | [13]; [17] 47% | [14]; at 1.2 µM 14% | [14]; at 3.7 µM 36% | [14]; at 11.0 µM 69%

O=C(O)CCCOc1cc(Cl)c(Cl)cc1Cl
inactive: [15]; at 1.2 µM -13% | [15]; at 3.7 µM -4% | [15]; at 11.0 µM 1% | [15]; at 33.0 µM 45% | [2]; at 1.2 µM -10% | [2]; at 3.7 µM -6% | [2]; at 11.0 µM 13% | [2]; at 33.0 µM 43% | [3]; at 1.2 µM -17% | [3]; at 3.7 µM -32% | [3]; at 11.0 µM -13% | [3]; at 33.0 µM 35% | [4]; at 1.2 µM -10% | [4]; at 3.7 µM -17% | [4]; [17] 40% | [4]; at 11.0 µM -5% | [4]; at 33.0 µM 42% | [5]; at 1.2 µM -24% | [5]; at 3.7 µM -13% | [5]; [17] 52% | [5]; at 11.0 µM 4% | [5]; at 33.0 µM 34% | [16]; at 1.2 µM -13% | [16]; at 3.7 µM -4% | [16]; at 11.0 µM -4% | [16]; at 33.0 µM 17% | [6]; [17] -17% | [6]; [18] 18% | [7]; at 1.2 µM 0% | [7]; at 3.7 µM -15% | [7]; at 11.0 µM -11% | [7]; at 33.0 µM 4% | [7]; at 100.0 µM 60% | [8]; [17] 10% | [8]; [18] 47% | [10]; at 1.2 µM -6% | [10]; at 3.7 µM -11% | [10]; at 11.0 µM -4% | [10]; at 33.0 µM 30% | [11]; at 1.2 µM -20% | [11]; at 3.7 µM -27% | [11]; at 11.0 µM 2% | [11]; at 33.0 µM 40% | [12]; at 1.2 µM -13% | [12]; at 3.7 µM -18% | [12]; at 11.0 µM 2% | [12]; at 33.0 µM 43% | [13]; [17] 42% | [14]; at 1.2 µM -33% | [14]; at 3.7 µM -21% | [14]; at 11.0 µM -7% | [14]; at 33.0 µM 41%
active: [15]; at 100.0 µM 75% | [2]; at 100.0 µM 70% | [3]; at 100.0 µM 80% | [4]; [18] 98% | [4]; at 50.0 µM 82% | [4]; at 100.0 µM 78% | [5]; [18] 98% | [5]; at 50.0 µM 74.8% | [5]; at 100.0 µM 90% | [16]; at 100.0 µM 81% | [6]; at 50.0 µM 77.2% | [8]; at 50.0 µM 75.5% | [10]; at 100.0 µM 80% | [11]; at 100.0 µM 80% | [12]; at 100.0 µM 76% | [13]; [18] 99% | [13]; at 50.0 µM 78.7% | [14]; at 100.0 µM 77%
